Test in all cases: DAPPL (digital affinity profiling via proximity ligation, sequencing); 10 mM Tris-HCl pH 7.5, 50 mM NaCl, 1 mM DTT, 4% glycerol, room temperature, 30 min; GST-TFs on glutathione beads, 16-mer random dsDNA library, 0.1% formaldehyde crosslink after washing; high values mean tight binding
One experiment addresses T1, FEV (Homo sapiens, UniProt Q99581 1-238).
T1 sequence: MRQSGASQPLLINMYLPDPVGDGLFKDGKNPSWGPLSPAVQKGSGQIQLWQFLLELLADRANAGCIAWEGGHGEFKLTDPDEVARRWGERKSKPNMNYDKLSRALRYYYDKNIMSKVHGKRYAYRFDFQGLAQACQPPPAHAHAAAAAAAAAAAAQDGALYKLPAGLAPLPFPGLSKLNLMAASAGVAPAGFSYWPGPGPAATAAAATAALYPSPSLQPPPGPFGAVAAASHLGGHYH
The settings on record: protein: recombinant; tags: N-terminal GST; dsDNA, one strand shown. The essentials: (§1)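 Human transcription factors carrying a GST fusion were produced in yeast, bound to glutathione beads, tagged with DNA barcodes and pooled together with a tag-only sample. Each pool was held with 200 nmole of a random double-stranded 16-mer DNA library in Tris/NaCl/DTT/glycerol buffer for 30 min at room temperature, then washed, crosslinked in 0.1% formaldehyde, proximity-ligated with BsaI/T4 ligase (1 h, 37 °C), PCR-amplified and sequenced on an Illumina NextSeq500. Binding signal is the read frequency of each hexamer for a given factor divided by its frequency in the tag-only sample.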

For a further experiment, the target named is ETV5 (Homo sapiens, UniProt P41161 1-510). The settings on record: protein: recombinant; tags: N-terminal GST; dsDNA, one strand shown. The essentials:
as §1

The next experiment concerns the target HSF1 (Homo sapiens, UniProt Q00613 1-529). The conditions noted are these: protein: recombinant; tags: N-terminal GST; chain copies: 3; dsDNA, one strand shown. Summed up:
as §1

The next experiment has as its target T2, SPIC (Homo sapiens, UniProt Q8N5J4 1-248).
T2 sequence: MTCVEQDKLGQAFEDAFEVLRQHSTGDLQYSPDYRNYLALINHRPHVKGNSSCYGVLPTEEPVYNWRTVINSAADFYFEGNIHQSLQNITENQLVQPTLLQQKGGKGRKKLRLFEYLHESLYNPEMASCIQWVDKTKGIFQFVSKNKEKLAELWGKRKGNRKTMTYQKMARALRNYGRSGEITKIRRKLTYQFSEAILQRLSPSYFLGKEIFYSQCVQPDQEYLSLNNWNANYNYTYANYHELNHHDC
The settings on record: protein: recombinant; tags: N-terminal GST; dsDNA, one strand shown. The essentials:
as §1

The target in another experiment is ELF4 (Homo sapiens, UniProt Q99607 1-663). The settings on record: protein: recombinant; tags: N-terminal GST; dsDNA, one strand shown. The essentials: as §1
The target in another experiment is T3, ELK4 (Homo sapiens, UniProt P28324-2 1-405).
T3 sequence: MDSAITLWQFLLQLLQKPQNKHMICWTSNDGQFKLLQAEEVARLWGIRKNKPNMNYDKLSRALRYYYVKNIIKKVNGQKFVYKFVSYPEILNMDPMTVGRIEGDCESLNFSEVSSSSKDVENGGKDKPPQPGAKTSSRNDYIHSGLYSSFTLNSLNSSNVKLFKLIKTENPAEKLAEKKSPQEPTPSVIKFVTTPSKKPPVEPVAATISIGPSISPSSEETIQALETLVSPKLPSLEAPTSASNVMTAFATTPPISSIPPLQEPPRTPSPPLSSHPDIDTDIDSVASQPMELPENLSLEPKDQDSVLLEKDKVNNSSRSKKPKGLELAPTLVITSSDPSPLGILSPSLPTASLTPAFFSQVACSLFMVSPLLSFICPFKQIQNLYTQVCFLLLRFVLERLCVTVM
The settings on record: protein: recombinant; tags: N-terminal GST; dsDNA, one strand shown. The essentials: as §1

For the next experiment, the target named is T4, ETV2 (Homo sapiens, UniProt O00321 1-342).
T4 sequence: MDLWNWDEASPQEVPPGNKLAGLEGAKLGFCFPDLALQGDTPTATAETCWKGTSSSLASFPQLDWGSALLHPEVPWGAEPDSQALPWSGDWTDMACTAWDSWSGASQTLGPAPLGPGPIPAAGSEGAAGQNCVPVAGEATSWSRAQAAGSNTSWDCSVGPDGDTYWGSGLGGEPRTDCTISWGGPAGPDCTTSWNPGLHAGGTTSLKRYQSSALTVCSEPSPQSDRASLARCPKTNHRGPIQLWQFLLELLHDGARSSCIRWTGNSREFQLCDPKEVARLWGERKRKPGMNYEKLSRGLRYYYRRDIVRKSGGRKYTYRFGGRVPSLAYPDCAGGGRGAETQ
The settings on record: protein: recombinant; tags: N-terminal GST; dsDNA, one strand shown. The essentials:
as §1

A further experiment addresses T5, ELF3 (Homo sapiens, UniProt P78545 1-371).
T5 sequence: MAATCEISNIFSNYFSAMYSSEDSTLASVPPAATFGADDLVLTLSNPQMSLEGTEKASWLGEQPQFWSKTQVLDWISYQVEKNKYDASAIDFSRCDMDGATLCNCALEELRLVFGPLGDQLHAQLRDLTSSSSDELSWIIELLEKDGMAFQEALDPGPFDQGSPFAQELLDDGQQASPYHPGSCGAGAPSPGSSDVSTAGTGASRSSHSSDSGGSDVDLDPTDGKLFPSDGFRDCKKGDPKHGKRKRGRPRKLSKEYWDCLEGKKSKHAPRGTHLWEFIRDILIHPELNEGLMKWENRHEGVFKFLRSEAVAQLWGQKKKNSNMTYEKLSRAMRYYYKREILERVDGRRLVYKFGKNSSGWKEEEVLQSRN
The conditions noted are these: protein: recombinant; tags: N-terminal GST; dsDNA, one strand shown. The essentials: as §1

A further experiment concerns the target CRX (Homo sapiens, UniProt O43186 1-299). The conditions noted are these: protein: recombinant; tags: N-terminal GST; dsDNA, one strand shown. The essentials: as §1
Another experiment addresses ETV1 (Homo sapiens, UniProt P50549 1-477). The conditions noted are these: protein: recombinant; tags: N-terminal GST; dsDNA, one strand shown. The essentials: as §1
Another experiment addresses T6, ERF (Homo sapiens, UniProt P50548 1-548).
T6 sequence: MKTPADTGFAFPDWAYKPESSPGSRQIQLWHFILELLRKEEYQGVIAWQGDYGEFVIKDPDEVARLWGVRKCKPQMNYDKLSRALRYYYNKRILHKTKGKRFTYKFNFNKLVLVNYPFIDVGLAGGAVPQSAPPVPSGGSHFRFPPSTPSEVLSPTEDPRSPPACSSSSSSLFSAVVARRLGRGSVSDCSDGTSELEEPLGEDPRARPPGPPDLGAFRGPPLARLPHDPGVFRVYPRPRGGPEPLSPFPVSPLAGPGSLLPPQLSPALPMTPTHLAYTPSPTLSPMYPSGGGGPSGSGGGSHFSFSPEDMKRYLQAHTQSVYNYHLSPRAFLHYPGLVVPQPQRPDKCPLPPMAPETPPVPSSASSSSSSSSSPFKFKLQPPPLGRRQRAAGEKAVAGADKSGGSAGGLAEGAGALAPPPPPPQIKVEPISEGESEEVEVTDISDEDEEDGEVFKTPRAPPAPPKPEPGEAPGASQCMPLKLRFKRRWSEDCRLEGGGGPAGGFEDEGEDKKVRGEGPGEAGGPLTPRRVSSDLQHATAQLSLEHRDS
The conditions noted are these: protein: recombinant; tags: N-terminal GST; dsDNA, one strand shown. Summed up:
as §1

Another experiment addresses T7, ETV3L (Homo sapiens, UniProt Q6ZN32 1-361).
T7 sequence: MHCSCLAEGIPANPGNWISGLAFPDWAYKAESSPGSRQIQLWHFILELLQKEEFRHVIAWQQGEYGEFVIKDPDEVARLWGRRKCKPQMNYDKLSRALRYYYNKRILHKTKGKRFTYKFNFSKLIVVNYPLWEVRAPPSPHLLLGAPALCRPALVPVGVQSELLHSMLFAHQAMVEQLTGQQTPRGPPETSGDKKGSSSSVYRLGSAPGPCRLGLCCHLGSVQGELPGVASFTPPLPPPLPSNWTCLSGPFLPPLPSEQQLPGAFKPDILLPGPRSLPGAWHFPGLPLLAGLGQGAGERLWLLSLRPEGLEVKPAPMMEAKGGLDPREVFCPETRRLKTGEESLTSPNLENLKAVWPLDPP
The conditions noted are these: protein: recombinant; tags: N-terminal GST; dsDNA, one strand shown. The essentials: as §1

Another experiment concerns the target T8, ETS2 (Homo sapiens, UniProt P15036 1-469).
T8 sequence: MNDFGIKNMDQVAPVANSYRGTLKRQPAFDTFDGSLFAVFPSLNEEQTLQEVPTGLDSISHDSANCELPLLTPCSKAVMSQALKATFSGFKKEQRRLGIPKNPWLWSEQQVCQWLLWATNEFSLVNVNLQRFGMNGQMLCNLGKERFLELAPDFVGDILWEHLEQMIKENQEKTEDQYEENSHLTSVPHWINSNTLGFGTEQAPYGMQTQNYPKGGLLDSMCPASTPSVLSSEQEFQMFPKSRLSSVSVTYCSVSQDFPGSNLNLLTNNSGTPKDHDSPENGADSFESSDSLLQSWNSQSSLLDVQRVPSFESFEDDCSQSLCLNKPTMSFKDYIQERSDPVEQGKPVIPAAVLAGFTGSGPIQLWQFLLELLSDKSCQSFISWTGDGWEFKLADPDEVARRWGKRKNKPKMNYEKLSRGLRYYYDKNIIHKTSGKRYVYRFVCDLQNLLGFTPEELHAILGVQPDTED
The settings on record: protein: recombinant; tags: N-terminal GST; dsDNA, one strand shown. The essentials: as §1

A further experiment deals with T9, SPDEF (Homo sapiens, UniProt O95238 1-335).
T9 sequence: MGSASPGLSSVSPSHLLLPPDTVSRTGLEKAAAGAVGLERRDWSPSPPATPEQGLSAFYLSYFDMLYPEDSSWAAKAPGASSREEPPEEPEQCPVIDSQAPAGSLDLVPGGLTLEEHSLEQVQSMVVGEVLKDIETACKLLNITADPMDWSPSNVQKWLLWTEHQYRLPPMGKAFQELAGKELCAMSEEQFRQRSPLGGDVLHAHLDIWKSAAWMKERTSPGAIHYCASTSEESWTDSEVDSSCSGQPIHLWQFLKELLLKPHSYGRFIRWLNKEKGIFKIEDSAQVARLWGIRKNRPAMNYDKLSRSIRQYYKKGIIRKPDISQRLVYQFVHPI
The settings on record: protein: recombinant; tags: N-terminal GST; dsDNA, one strand shown. The essentials: as §1

A further experiment has as its target T10, ETV7 (Homo sapiens, UniProt Q9Y603 1-341).
T10 sequence: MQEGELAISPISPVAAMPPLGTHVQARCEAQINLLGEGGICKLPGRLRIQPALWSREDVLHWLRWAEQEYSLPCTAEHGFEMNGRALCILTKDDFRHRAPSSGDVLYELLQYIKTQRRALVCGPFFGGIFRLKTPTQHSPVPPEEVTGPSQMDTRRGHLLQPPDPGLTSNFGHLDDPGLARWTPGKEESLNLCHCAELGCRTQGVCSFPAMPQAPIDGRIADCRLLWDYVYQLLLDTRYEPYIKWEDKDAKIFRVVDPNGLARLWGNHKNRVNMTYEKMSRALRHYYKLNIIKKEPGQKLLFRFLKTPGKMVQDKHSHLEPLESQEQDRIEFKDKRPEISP
The conditions noted are these: protein: recombinant; tags: N-terminal GST; dsDNA, one strand shown. The essentials:
as §1

Another experiment deals with T11, ELF5 (Homo sapiens, UniProt Q9UKW6-2 1-255).
T11 sequence: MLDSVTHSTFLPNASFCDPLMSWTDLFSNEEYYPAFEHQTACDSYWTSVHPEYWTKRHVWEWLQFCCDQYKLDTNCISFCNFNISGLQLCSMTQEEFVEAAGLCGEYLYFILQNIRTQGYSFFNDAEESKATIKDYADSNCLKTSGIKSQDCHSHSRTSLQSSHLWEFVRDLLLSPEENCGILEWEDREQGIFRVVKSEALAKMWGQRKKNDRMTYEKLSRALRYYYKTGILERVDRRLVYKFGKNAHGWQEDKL
The settings on record: protein: recombinant; tags: N-terminal GST; dsDNA, one strand shown. Summed up:
as §1

The target in the next experiment is T12, ETV3 (Homo sapiens, UniProt P41162-2 1-143).
T12 sequence: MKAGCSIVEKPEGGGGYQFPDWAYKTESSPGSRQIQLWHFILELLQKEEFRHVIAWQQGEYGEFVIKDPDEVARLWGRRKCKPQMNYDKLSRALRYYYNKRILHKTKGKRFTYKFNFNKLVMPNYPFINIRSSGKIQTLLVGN
The settings on record: protein: recombinant; tags: N-terminal GST; dsDNA, one strand shown. Summed up:
as §1

Another experiment concerns the target ETV6 (Homo sapiens, UniProt P41212 1-452). The settings on record: protein: recombinant; tags: N-terminal GST; dsDNA, one strand shown. Summed up:
as §1

Chain of CRX (O43186 whole entry): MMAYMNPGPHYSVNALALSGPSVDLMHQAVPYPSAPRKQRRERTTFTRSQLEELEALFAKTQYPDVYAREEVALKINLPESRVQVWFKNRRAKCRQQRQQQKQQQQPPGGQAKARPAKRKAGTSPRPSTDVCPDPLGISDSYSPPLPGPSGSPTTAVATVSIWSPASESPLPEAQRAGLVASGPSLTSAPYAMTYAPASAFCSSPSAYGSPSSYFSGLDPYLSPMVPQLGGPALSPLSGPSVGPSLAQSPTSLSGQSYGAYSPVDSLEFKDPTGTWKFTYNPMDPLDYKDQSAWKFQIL
Chain of ELF4 (Q99607 whole entry): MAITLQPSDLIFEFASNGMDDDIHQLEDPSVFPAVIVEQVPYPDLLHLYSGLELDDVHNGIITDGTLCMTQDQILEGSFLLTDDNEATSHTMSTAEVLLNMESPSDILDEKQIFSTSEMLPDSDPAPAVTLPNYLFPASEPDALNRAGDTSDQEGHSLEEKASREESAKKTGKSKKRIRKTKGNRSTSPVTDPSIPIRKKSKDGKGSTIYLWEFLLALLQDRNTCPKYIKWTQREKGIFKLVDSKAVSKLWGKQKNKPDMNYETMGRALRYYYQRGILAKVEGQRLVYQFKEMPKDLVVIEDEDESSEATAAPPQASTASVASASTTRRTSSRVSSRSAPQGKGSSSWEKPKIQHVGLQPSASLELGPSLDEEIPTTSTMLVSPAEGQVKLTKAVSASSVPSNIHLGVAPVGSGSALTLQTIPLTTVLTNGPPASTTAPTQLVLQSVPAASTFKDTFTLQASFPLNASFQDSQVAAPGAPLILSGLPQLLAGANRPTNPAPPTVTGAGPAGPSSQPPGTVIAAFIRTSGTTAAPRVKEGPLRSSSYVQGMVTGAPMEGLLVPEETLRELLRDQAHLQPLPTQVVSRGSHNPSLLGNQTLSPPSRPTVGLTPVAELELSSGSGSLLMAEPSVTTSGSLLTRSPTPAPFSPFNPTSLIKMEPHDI
Chain of ETV5 (P41161 whole entry): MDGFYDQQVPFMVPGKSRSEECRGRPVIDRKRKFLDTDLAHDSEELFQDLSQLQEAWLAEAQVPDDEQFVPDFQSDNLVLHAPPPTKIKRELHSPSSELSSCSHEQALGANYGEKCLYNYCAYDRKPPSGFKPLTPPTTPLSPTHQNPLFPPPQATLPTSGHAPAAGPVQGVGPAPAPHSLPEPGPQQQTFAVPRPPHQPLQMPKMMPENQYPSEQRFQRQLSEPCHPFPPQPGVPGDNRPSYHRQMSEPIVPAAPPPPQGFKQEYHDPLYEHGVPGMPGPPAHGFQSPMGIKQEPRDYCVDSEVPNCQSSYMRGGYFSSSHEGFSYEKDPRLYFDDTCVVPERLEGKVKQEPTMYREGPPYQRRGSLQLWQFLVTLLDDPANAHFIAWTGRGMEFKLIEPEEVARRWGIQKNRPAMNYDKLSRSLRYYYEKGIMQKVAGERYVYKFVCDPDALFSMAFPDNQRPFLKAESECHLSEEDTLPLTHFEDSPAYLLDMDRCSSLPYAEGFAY
Chain of HSF1 (Q00613 whole entry): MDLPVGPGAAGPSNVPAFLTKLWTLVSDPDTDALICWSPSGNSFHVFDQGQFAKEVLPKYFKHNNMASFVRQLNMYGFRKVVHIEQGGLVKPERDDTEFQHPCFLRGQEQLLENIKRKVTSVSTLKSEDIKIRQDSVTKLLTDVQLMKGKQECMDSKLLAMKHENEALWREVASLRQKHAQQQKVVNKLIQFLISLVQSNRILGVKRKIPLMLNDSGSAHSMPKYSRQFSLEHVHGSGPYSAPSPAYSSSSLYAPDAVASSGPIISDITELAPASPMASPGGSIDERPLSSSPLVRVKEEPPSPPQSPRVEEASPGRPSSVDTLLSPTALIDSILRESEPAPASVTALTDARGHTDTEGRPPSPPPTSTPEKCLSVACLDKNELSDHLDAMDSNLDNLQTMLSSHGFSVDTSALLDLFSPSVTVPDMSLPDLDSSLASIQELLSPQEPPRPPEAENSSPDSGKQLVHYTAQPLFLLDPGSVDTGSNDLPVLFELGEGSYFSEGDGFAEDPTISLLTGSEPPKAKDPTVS
Chain of ETV1 (P50549 whole entry): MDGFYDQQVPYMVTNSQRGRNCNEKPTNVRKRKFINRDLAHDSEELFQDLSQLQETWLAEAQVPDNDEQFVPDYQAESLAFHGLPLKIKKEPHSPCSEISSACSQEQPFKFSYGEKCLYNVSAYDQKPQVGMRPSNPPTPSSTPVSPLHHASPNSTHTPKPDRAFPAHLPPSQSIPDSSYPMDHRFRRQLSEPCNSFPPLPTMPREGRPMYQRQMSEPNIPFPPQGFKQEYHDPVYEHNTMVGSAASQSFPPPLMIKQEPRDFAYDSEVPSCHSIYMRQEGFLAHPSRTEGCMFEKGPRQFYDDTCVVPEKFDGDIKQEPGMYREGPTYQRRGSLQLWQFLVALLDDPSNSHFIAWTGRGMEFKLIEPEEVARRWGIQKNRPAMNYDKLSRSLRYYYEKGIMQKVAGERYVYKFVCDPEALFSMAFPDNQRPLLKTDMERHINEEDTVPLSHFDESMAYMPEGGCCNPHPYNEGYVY
Chain of ETV6 (P41212 whole entry): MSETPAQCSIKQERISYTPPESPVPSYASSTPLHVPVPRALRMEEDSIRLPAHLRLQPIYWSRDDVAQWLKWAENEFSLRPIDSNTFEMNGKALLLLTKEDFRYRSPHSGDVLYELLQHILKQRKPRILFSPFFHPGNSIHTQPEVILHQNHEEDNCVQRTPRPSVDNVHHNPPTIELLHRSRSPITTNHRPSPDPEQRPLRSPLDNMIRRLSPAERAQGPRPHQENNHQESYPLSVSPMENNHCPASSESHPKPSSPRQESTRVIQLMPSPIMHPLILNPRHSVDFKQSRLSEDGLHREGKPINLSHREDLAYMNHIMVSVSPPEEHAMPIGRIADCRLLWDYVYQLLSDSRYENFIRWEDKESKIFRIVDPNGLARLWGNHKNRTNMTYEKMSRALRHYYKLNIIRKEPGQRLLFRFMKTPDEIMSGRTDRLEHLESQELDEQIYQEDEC

Turning to TCCATA, the binding signal with FEV was 1.21 fold enrichment (6-mer frequency, TF over GST control); with ETV5 it was 1.3 fold enrichment (6-mer frequency, TF over GST control); with HSF1 it was 1.44 fold enrichment (6-mer frequency, TF over GST control); with SPIC, 1.3 fold enrichment (6-mer frequency, TF over GST control); with ELF4 it was 1.2 fold enrichment (6-mer frequency, TF over GST control); in the experiment with ELK4, 1.25 fold enrichment (6-mer frequency, TF over GST control). In addition, the binding signal in the experiment with ETV2 was 1.19 fold enrichment (6-mer frequency, TF over GST control); with ELF3, 1.11 fold enrichment (6-mer frequency, TF over GST control); with CRX, 1.48 fold enrichment (6-mer frequency, TF over GST control); with ETV1, 1.32 fold enrichment (6-mer frequency, TF over GST control); with ERF, 1.37 fold enrichment (6-mer frequency, TF over GST control); with ETV3L it was 1.27 fold enrichment (6-mer frequency, TF over GST control). The binding signal was 1.25 fold enrichment (6-mer frequency, TF over GST control) with ETS2; 1.27 fold enrichment (6-mer frequency, TF over GST control) with SPDEF; 1.14 fold enrichment (6-mer frequency, TF over GST control) with ETV7; 1.22 fold enrichment (6-mer frequency, TF over GST control) with ELF5; 1.22 fold enrichment (6-mer frequency, TF over GST control) with ETV3; 1.27 fold enrichment (6-mer frequency, TF over GST control) with ETV6.

(Values after publication PMC7862700, “An all-to-all approach to the identification of sequence-specific readers for epigenetic DNA modifications on cytosine”.)
